We go through nine molecules from PubChem BioAssay (NCI).

The panel holds about 79,000 compounds, 15% with a hit somewhere; the sample as a whole holds those more often. Unmarked numbers belong to inactive results. Activity calls are given as the source filed them. No stated cut-off is given here; in the data, active means growth inhibition above about 70%; inactive means the rest.

Assay [1] is described as follows: NCI Yeast Anticancer Drug Screen. Data for the rad50 strain (AID 155).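 Further: 0% = growth of vehicle-only cultures of the same strain.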 The following applies: S. cerevisiae rad50 strain growth inhibition, hits give high values. In a few lines: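 Inhibition values express reduced yeast growth in compound-treated cultures relative to vehicle-treated controls.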
A short description of assay [2]: NCI Yeast Anticancer Drug Screen. Data for the mec2-1 strain (AID 157). The following applies: S. cerevisiae mec2-1 strain, hits give high values. In a few lines:
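Growth inhibition is read against vehicle-treated controls after compound exposure of the mec2-1 yeast strain, which is defective in DNA damage repair or cell cycle control.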

The nature of assay [3]: NCI Yeast Anticancer Drug Screen. Data for the sgs1 mgt1 strain (AID 161).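 Further: 0% = growth of cultures given vehicle only.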 The conditions noted are these: S. cerevisiae sgs1 mgt1 strain, hits give high values. In a few lines: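 Percent growth inhibition was derived by comparing compound-exposed mutant yeast with vehicle-exposed cultures. The strain carries alterations in DNA damage repair.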
Assay [4] can be described thus: NCI Yeast Anticancer Drug Screen. Data for the cln2 rad14 strain (AID 165).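 Further: 0% = growth equal to vehicle treated cultures.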 The following applies: S. cerevisiae cln2 rad14 strain, hits give high values. The gist of the method:
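Growth inhibition, relative to vehicle-treated controls, is the read-out. The test organism is a yeast strain with defined genetic alterations, cln2 rad14.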

The nature of assay [5]: NCI Yeast Anticancer Drug Screen. Data for the bub3 strain (AID 167). The conditions noted are these: S. cerevisiae bub3 mutant strain, hits give high values. In a few lines:
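Steps: expose the mutant yeast strain to compound; grow alongside vehicle-treated cultures; measure growth; express inhibition against the vehicle cultures.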

A short description of assay [6]: NCI Yeast Anticancer Drug Screen. Data for the mlh1 rad18 strain (AID 175). The following applies: S. cerevisiae mlh1 rad18 strain growth inhibition, hits give high values. The gist of the method:
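Cells of a genetically altered yeast strain, deficient in DNA damage repair, were treated with compound. Their growth was then compared with that of vehicle-treated cultures to give inhibition.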

Where [7] appears, read: at 5.0 µM (retest, dose inferred, filed as 0.5).
Where [8] appears, read: at 50.0 µM (retest, dose inferred, filed as 5.0).

Consider `CCCCN(CCO)CCNc1ccc(C)c2sc3ccccc3c(=O)c12`, for which the growth inhibition in assay [1] (setting [7]) is 17%; in assay [1] (setting [8]), 99% (active); in assay [1] (at 50.0 µM), 99.7% (active); in assay [2] (setting [7]) it was 14%; in assay [2] (setting [8]), 99% (active); in assay [2] (at 50.0 µM), 99.8% (active). For the same molecule, the growth inhibition in assay [3] (setting [7]) was 29%; in assay [3] (setting [8]), 100% (active); in assay [3] (at 50.0 µM), 99.6% (active); in assay [4] (setting [7]), 17%; in assay [4] (setting [8]) it was 99% (active); in assay [4] (at 50.0 µM), 99.7% (active). The growth inhibition in assay [5] (setting [7]) is 24%; in assay [5] (setting [8]) it was 99% (active); in assay [5] (at 50.0 µM), 99.6% (active); in assay [6] (setting [7]), 22%; in assay [6] (setting [8]), 99% (active); in assay [6] (at 50.0 µM), 95.5% (active).

Consider `COc1cccc2c1C(=O)c1c(O)c3c(c(O)c1C2=O)C[C@@](O)(C(O)CO)C[C@@H]3OC1CC(N(Cc2ccccc2)Cc2ccccc2)C(O)C(C)O1` (some centres not stated), for which the growth inhibition is 45% in assay [1] (setting [7]); 98% (active) in assay [1] (setting [8]); 86.8% (active) in assay [1] (at 50.0 µM); 13% in assay [2] (setting [7]); 98% (active) in assay [2] (setting [8]); 85.8% (active) in assay [2] (at 50.0 µM). The growth inhibition was 29% in assay [3] (setting [7]); 98% (active) in assay [3] (setting [8]); 65.6% in assay [3] (at 50.0 µM); 18% in assay [4] (setting [7]); 97% (active) in assay [4] (setting [8]); 45.1% in assay [4] (at 50.0 µM). The growth inhibition was 20% in assay [5] (setting [7]); 98% (active) in assay [5] (setting [8]); 62% in assay [5] (at 50.0 µM); 50% in assay [6] (setting [7]); 97% (active) in assay [6] (setting [8]); 84% (active) in assay [6] (at 50.0 µM).

As to `CC1(C)CC(=O)C2=C(C1)OC1=C(C(=O)CC(C)(C)C1)C2CC(c1ccccc1)c1ccc(O)c(O)c1O` (configuration not stated), the growth inhibition in assay [1] (setting [7]) was 22%; in assay [1] (setting [8]), 30%; in assay [1] (at 50.0 µM) it was 72.2% (active); in assay [2] (setting [7]) it was 6%; in assay [2] (setting [8]), -8%; in assay [2] (at 50.0 µM), 22.8%. Also, the growth inhibition in assay [3] (setting [7]) is 9%; in assay [3] (setting [8]), 2%; in assay [3] (at 50.0 µM) it was 48.3%; in assay [4] (setting [7]), 5%; in assay [4] (setting [8]), 18%; in assay [4] (at 50.0 µM), 28.2%. Also, the growth inhibition is -11% in assay [5] (setting [7]); -23% in assay [5] (setting [8]); 36% in assay [5] (at 50.0 µM); 30% in assay [6] (setting [7]); 10% in assay [6] (setting [8]); 56% in assay [6] (at 50.0 µM).

In the case of `CC(C(=O)O)C(N)C(=O)O` (configuration not stated), the growth inhibition in assay [1] (setting [7]) was -1%; in assay [1] (setting [8]), 4%; in assay [1] (at 50.0 µM) it was 99.5% (active); in assay [2] (setting [7]) it was -1%; in assay [2] (setting [8]) it was -6%; in assay [2] (at 50.0 µM) it was 99.6% (active). Moreover, the growth inhibition in assay [3] (setting [7]) was -2%; in assay [3] (setting [8]) it was 2%; in assay [3] (at 50.0 µM) it was 99.3% (active); in assay [4] (setting [7]), 6%; in assay [4] (setting [8]), -6%; in assay [4] (at 50.0 µM), 99.5% (active). Moreover, the growth inhibition is 4% in assay [5] (setting [7]); -7% in assay [5] (setting [8]); 99.6% (active) in assay [5] (at 50.0 µM); -2% in assay [6] (setting [7]); 3% in assay [6] (setting [8]); 99.5% (active) in assay [6] (at 50.0 µM).

Regarding `COC1C(=[N+]=[N-])C(=O)NC(=O)N1C1OC(COC(c2ccccc2)(c2ccccc2)c2ccccc2)C(O)C1O` (configuration not stated), the growth inhibition is 63% in assay [1] (setting [7]); 63% in assay [1] (setting [8]); 69.5% in assay [1] (at 50.0 µM); 10% in assay [2] (setting [7]); 10% in assay [2] (setting [8]); 80.7% (active) in assay [2] (at 50.0 µM). In addition, the growth inhibition was 18% in assay [3] (setting [7]); 18% in assay [3] (setting [8]); 66.8% in assay [3] (at 50.0 µM); 14% in assay [4] (setting [7]); 14% in assay [4] (setting [8]); 77.2% (active) in assay [4] (at 50.0 µM). Moreover, the growth inhibition in assay [5] (setting [7]) is 13%; in assay [5] (setting [8]), 13%; in assay [5] (at 50.0 µM) it was 60.2%; in assay [6] (setting [7]) it was 15%; in assay [6] (setting [8]), 15%; in assay [6] (at 50.0 µM), 66.6%.

`c1ccc(CSc2nnc(SCc3ccccc3)c3[nH]cnc23)cc1`: the growth inhibition in assay [1] (setting [7]) was -3%; in assay [1] (setting [8]), 33%; in assay [1] (at 50.0 µM), 61.4%; in assay [2] (setting [7]), -7%; in assay [2] (setting [8]), 38%; in assay [2] (at 50.0 µM), 46.9%. Moreover, the growth inhibition is -1% in assay [3] (setting [7]); 45% in assay [3] (setting [8]); 46.1% in assay [3] (at 50.0 µM); -4% in assay [4] (setting [7]); 23% in assay [4] (setting [8]); 56% in assay [4] (at 50.0 µM). The growth inhibition in assay [5] (setting [7]) is -3%; in assay [5] (setting [8]), 45%; in assay [5] (at 50.0 µM) it was 50.1%; in assay [6] (setting [7]) it was -6%; in assay [6] (setting [8]), 34%; in assay [6] (at 50.0 µM), 11.9%.

With `CCOc1ccccc1/C=C1\NC(=O)N(/C=C2\C(=O)Oc3ccccc3C2=O)C1=O`, the growth inhibition is 6% in assay [1] (setting [7]); 96% (active) in assay [1] (setting [8]); 93.7% (active) in assay [1] (at 50.0 µM); -13% in assay [2] (setting [7]); 96% (active) in assay [2] (setting [8]); 94.2% (active) in assay [2] (at 50.0 µM). For the same molecule, the growth inhibition is 0% in assay [3] (setting [7]); 85% (active) in assay [3] (setting [8]); 97.2% (active) in assay [3] (at 50.0 µM); 6% in assay [4] (setting [7]); 95% (active) in assay [4] (setting [8]); 88.5% (active) in assay [4] (at 50.0 µM). In addition, the growth inhibition was -4% in assay [5] (setting [7]); 96% (active) in assay [5] (setting [8]); 94.7% (active) in assay [5] (at 50.0 µM); 1% in assay [6] (setting [7]); 89% (active) in assay [6] (setting [8]); 95.5% (active) in assay [6] (at 50.0 µM).

`CCc1cccc(C)c1NC(=O)C(=O)CC(=O)c1ccccc1Cl`: the growth inhibition in assay [1] (setting [7]) was 0%; in assay [1] (setting [8]), -1%; in assay [1] (at 50.0 µM), 72% (active); in assay [2] (setting [7]), -1%; in assay [2] (setting [8]), 3%; in assay [2] (at 50.0 µM), 24.7%. Besides, the growth inhibition in assay [3] (setting [7]) is -4%; in assay [3] (setting [8]) it was 0%; in assay [3] (at 50.0 µM) it was 43.8%; in assay [4] (setting [7]) it was -6%; in assay [4] (setting [8]) it was 5%; in assay [4] (at 50.0 µM) it was -12.6%. Besides, the growth inhibition was -2% in assay [5] (setting [7]); -2% in assay [5] (setting [8]); 24.4% in assay [5] (at 50.0 µM); -8% in assay [6] (setting [7]); 0% in assay [6] (setting [8]); 31.1% in assay [6] (at 50.0 µM).

Take `Oc1ccc(O)c2c1N=NC21c2ccccc2Oc2ccccc21`: the growth inhibition in assay [1] (setting [7]) is 5%; in assay [1] (setting [8]) it was 86% (active); in assay [1] (at 50.0 µM), 65.6%; in assay [2] (setting [7]), 7%; in assay [2] (setting [8]) it was 89% (active); in assay [2] (at 50.0 µM), 54%. The growth inhibition in assay [3] (setting [7]) is 6%; in assay [3] (setting [8]), 91% (active); in assay [3] (at 50.0 µM), 83% (active); in assay [4] (setting [7]), 10%; in assay [4] (setting [8]), 84% (active); in assay [4] (at 50.0 µM) it was 86.5% (active). In addition, the growth inhibition is 5% in assay [5] (setting [7]); 89% (active) in assay [5] (setting [8]); 86.6% (active) in assay [5] (at 50.0 µM); 8% in assay [6] (setting [7]); 95% (active) in assay [6] (setting [8]); 90.8% (active) in assay [6] (at 50.0 µM).
